RORg inh = qHTS for inhibitors of ROR gamma transcriptional activity. Drosophila S2 Gal4-RORgamma UAS-luciferase reporter, 20 h. Nuclear receptor ROR-gamma (Mus musculus), P51450. 310,000 tested, 5.4% active. Potency, µM (doses to about 53.6 µM), for the others: at the top dose activity change, negative = inhibition, most hits filed as inhibitors; also: potency is read from the fitted curve at half-maximal effect; nearly all actives have a fitted effect of over 60% in size
Target sequence (P51450 whole entry, looked up, the tested form may be a part): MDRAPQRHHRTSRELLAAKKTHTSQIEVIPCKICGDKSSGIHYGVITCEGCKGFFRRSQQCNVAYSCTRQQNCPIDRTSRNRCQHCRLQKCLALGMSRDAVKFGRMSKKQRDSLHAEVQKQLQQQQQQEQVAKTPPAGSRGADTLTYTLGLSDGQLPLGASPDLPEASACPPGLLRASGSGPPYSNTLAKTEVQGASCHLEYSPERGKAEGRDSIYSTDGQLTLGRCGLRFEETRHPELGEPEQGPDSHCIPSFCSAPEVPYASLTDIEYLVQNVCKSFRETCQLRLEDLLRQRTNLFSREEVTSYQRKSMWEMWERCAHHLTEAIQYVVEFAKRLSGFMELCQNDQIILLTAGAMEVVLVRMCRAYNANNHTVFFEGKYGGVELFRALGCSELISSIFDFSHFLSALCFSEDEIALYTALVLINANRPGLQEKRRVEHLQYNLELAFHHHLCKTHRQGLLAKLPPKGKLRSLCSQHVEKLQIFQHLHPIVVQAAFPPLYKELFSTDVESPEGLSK
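Compounds are pin-transferred onto Drosophila Schneider cells expressing a copper-inducible Gal4–ROR gamma transactivation domain fusion. After 1 hr, copper sulfate is added to 700 uM final; luciferase is read 20 hr later.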
TDP1 cell noCPT = qHTS for Inhibitors of human tyrosyl-DNA phosphodiesterase 1 (TDP1): qHTS in cells in absence of CPT; DT40 Tdp1-/- hTDP1 cells, no CPT, ATP luminescence, 48 h; Potency, µM (doses to about 46.2 µM), for the others: at the top dose activity change, negative = growth inhibition, actives largely listed as inhibitors; 420,000 tested, 15% active; AID 686978, 2013; also: potency is read from the fitted curve at half-maximal effect; nearly all actives have a fitted effect of over 55% in size
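Growth kinetics read by CellTiter-Glo luminescence after ≥48 hr at 37 °C. Cells: DT40 Tdp1-/- stably carrying human TDP1, 400 per well, compound exposure in the absence of CPT (DMSO vehicle).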
VP16 counter = VP16 counterscreen qHTS for inhibitors of ROR gamma transcriptional activity | Drosophila S2 Gal4-VP16 UAS-luciferase, luminescence, 20 h | Potency, µM (highest dose often 53.6 µM), for inactives: at the highest dose activity, negative = inhibition, usual class: inhibitors | 310,000 tested, 3.5% active;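 also: Gal4-VP16 expression switched on by copper sulfate through the metallothionein promoter; potency is read from the fitted curve at half-maximal effect; nearly all actives have a fitted effect of over 50% in size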
LDHA inh = qHTS assay for inhibitors of human lactate dehydrogenase | L-lactate dehydrogenase A chain (Homo sapiens), P00338 | activity change, % (values are at about 110 or 230 µM) | purified LDHA, NADH/diaphorase-resazurin fluorescence; hits give low values | 480,000 tested, 0.15% active | AID 1347041, 2019; in the data active = activity change below about -30%; inconclusive = mostly about -25% to -30%;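 also: plate controls were DMSO wells for no effect and wells without enzyme for full effect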
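Remaining NADH was detected by diaphorase (0.133 mg/mL) converting 37 µM resazurin to fluorescent resorufin, read at 0 and 20 minutes. The preceding 5-minute room-temperature reaction used 2 nM LDHA, 0.2 mM sodium pyruvate and 0.06 mM NADH at pH 7.4.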
TDP1 cell CPT = qHTS for Inhibitors of human tyrosyl-DNA phosphodiesterase 1 (TDP1): qHTS in cells in presence of CPT; chicken DT40 Tdp1-/-;hTDP1 cells + 20 nM CPT, ATP luminescence, 48 h; Potency, µM (titrated, usually from 46.2 µM), for inactives: at the top dose activity change, negative = growth inhibition, actives largely listed as inhibitors; AID 686979, 2013; 420,000 tested, 12% active; also: potency is read from the fitted curve at half-maximal effect; nearly all actives have a fitted effect of over 55% in size
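Cell growth measured by CellTiter-Glo luminescence after a minimum 48 h, 37 C compound exposure with 20 nM CPT in Tdp1-knockout DT40 cells stably expressing hTDP1, seeded 400/well; qHTS titration format.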
IL1B secr inh = qHTS for Inhibitors of Inflammasome Signaling: IL-1-beta AlphaLISA Primary Screen. THP-1 LPS/ATP IL-1B secretion, AlphaLISA, 16 h; hits give low values. activity change, % at 57.5 µM. 360,000 tested, 4.7% active. AID 743279, 2014; in the data active = activity change below about -50%; inconclusive = mostly about -30% to -49%
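Secreted IL-1B measured by AlphaLISA bead assay after 16 h compound exposure of THP-1 cells; compounds (final up to 57.5 uM) added 1 h before LPS (250 ng/mL) and ATP (1.25 mM) stimulation; lower signal means less secretion.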
An asterisk follows results filed as active; ? = inconclusive; · = not tested or not shown; [ ] = dose if it differs, or a comment. A selection: hits, their analogues and other compounds. The true share with any hit is near 18%. Unless noted, calls follow the shape of the dose curve; as a rule, active = well fitted curve in the direction sought with a large enough effect; inconclusive = small, poorly fitted or top-dose-only effect, or another doubt; inactive = no such curve, though single readings can be large; an effect the other way counts as inactive or inconclusive. Unless noted, % is scaled to controls: 0 for no effect and ±100 for the full control effect.

SMILES	RORg inh	TDP1 cell noCPT	VP16 counter	LDHA inh	TDP1 cell CPT	IL1B secr inh
CN(C)S(=O)(=O)c1cc(C(=O)NCc2coc(-c3cccs3)n2)ccc1Cl	·	·	·	-1.0	·	·
CC1CN(C2CCN(S(=O)(=O)c3ccccc3)CC2)CC(C)O1 (stereo not drawn)	?	-1.6%	-5.4%	-32.4*	-16.0%	-0.3
N#Cc1cn(CC(=O)Nc2cccc(Cl)c2Cl)c2ccccc12	·	·	·	-1.1	·	·
COc1ccccc1-c1cncnc1NCc1cccc(C)c1	-44.5%	20.6µM*	1.3%	·	?	·
O=c1c2c3c(sc2n(CCN2CCOCC2)c(=O)n1Cc1ccco1)CCCCC3	26.7%	10.3µM*	-16.1%	0.9	8.2µM*	?
COc1cc2nc(CN3CCC(C(O)(c4ccccc4)c4ccccc4)CC3)[nH]c(=O)c2cc1OC	-4.2%	18.4µM*	-2.6%	-0.5	?	10.4
Cc1sc(NC(=O)CN2CCOCC2)nc1-c1ccc2c(c1)CCN2S(=O)(=O)c1ccccc1	7.08µM*	9.2µM*	5.62µM*	-5.8	20.6µM*	-1.8
COC(=O)/C=C1\SC(=Nc2ccccc2)NC1=O	-13.9%	-5.0%	-11.2%	-7.6	-15.7%	-65.4*
Cc1ccc(-c2cnc(CCC(=O)Nc3ccc(F)cc3)o2)cc1C	·	·	·	-10.4	·	·
Cc1cc(NS(C)(=O)=O)cc2sc(NC(=O)c3ccccc3)nc12	·	·	·	-9.3	·	·
O=C(Nc1ccc(Cl)c([N+](=O)[O-])c1)Nc1nc2ccccc2s1	-0.3%	·	-0.6%	·	·	·
CNC(=O)CN(C)c1nc(-c2ccccc2)c2ccccc2n1	·	·	·	1.2	·	·
COc1ccc(OC)c(NC(=O)c2cc(=O)c3ccc(C)cc3o2)c1	·	·	·	-8.6	·	·
OC[C@@H]1CCCN1Cc1cn(-c2ccccc2)nc1-c1ccc2c(c1)OCO2	?	?	-22.8%	-0.1	?	?
COc1ccc(-c2nc3ccccc3s2)cc1NC(=O)COc1cccc(C)c1	·	16.4µM*	·	-2.6	?	·
Cc1cc(NC(=O)c2ccc(NC(=O)C3CCCO3)cc2)ccc1Br (stereo not drawn)	-17.2%	23.1µM*	-8.5%	-2.7	?	59.2
Cc1cc(N2CCN(c3ccccc3Cl)CC2)n2cc(-c3ccccc3)nc2n1	-40.8%	?	?	-1.4	?	-59.6*
CCCCNC(=O)C(NC(=O)Cc1cc(C(F)(F)F)cc(C(F)(F)F)c1)C(=O)c1ccccc1 (stereo not drawn)	·	?	·	5.2	29.1µM*	-7.7
O=C(c1ccc(S(=O)(=O)Nc2ccc(F)cc2)cc1)N1CCN(C(=O)c2ccco2)CC1	-27.9%	11.6µM*	20µM*	-1.8	13µM*	19.0
Cc1cccc(N(C(=O)c2snc(C(N)=O)c2N)C(C)C(=O)NCC2CCCO2)c1 (stereo not drawn)	2.2%	-21.6%	-4.1%	-4.1	-2.0%	?
Cc1noc(/C=C\c2ccc(S(=O)(=O)N3CCN(C)CC3)cc2)c1NC(=O)C1CC1	·	·	·	11.2	·	·
CCC(NC(=S)NCc1ccc(F)cc1)c1ccc(C(C)C)cc1 (stereo not drawn)	2.82µM*	?	3.98µM*	-1.1	?	-9.9
O=C(Nc1ccc(-c2ccccc2)cc1)c1ccccc1C(F)(F)F	·	·	·	0.0	·	·
CCOC(=O)c1cc(-c2ccccc2)n(CCC(=O)N2CCN(c3ccccc3OC)CC2)c1C	?	8.2µM*	?	0.8	11.6µM*	?
Cc1ccc(Nc2nnc(SCC(=O)c3c(N)n(C4CC4)c(=O)[nH]c3=O)s2)cc1C	·	?	·	-0.4	20.6µM*	-5.2
SMILES	RORg inh	TDP1 cell noCPT	VP16 counter	LDHA inh	TDP1 cell CPT	IL1B secr inh
NS(=O)(=O)c1ccc(N=Nc2nc3[nH]cnc(=S)c3[nH]2)cc1	·	6.31µM*	·	0.0	5.01µM*	·
CCOC(=O)C1CCN(S(=O)(=O)c2ccc3c(c2)CC(C)N3C(=O)C2CCC2)CC1 (stereo not drawn)	31.7%	?	-5.2%	-9.0	-25.2%	21.3
Cn1c(CN2CCN(CCO)CC2)c(C#N)c2ccccc21	13.1%	-14.4%	1.3%	-14.2	1.5%	38.1
Cc1ccccc1NC(=S)NC(=O)c1cc(-c2ccccc2)nc2ccccc12	1.78µM*	?	3.98µM*	-4.7	?	-0.5
O=C1C(=O)N(C2CCCC2)C(=O)N1Cc1ncc(-c2ccc(Cl)cc2)o1	·	·	·	7.0	·	·
CCn1cnc2c1c(=O)n(CC(=O)Nc1ccc(OC(F)F)cc1)c(=O)n2Cc1ccccc1	·	·	·	6.2	·	·
O=C(Cc1ccccc1)N(Cc1cccnc1)c1nc2ccc(Cl)cc2s1	·	-20.9%	·	-1.7	?	·
CCOC(=O)c1c(NC(=O)CSc2nnc(-c3cccnc3)o2)sc(C(C)=O)c1C	10µM*	20.6µM*	?	2.0	?	11.8
Cc1ccc2c(c1)C(=C(C#N)C#N)C(=O)N2CCN1CCCCC1	3.0%	18.4µM*	-7.7%	10.1	23.1µM*	-9.8
CCOC(=O)N1CCN(C2CC(=O)N(c3ccc(F)cc3)C2=O)CC1 (stereo not drawn)	-2.3%	-15.0%	-5.7%	-6.0	-0.6%	16.0
Cc1ccc(-c2noc(CN(C(=O)c3ccc(C(C)(C)C)cc3)C(C)C)n2)cc1	·	?	·	-1.4	?	·
COc1ccc(C(=O)Nc2ccc3oc(=O)ccc3c2)cc1OC	·	·	·	-3.0	·	·
COc1cc2cc(C)c(Br)c(OC)c2cc1OC	·	?	·	17.8	?	-27.0
CCOc1cc2ccccc2cc1C(=O)Nc1nnc(C2CC2)s1	·	·	·	3.7	·	·
COc1cccc(-n2c(-c3ccccc3)c[nH]c2=S)c1	11.2µM*	?	10µM*	-5.7	?	8.7
